Compound activity from PubChem.
Shown are actives, neighbours in structure and some others; about 19% of the full set was active somewhere.
ELG1 repair inh – ELG1-dependent DNA repair inhibition | Potency, µM (doses to about 46.1 µM), for inactives: at the highest dose activity change, negative = inhibition, hits mostly inhibitors | hit rate 2.3% among 330,000 | HEK293T ELG1-luciferase reporter, luminescence, 16 h; DNA damage induced by 5-fluorouridine; further: potency means the concentration at half of the fitted maximal effect; nearly all actives have a fitted effect of over 55% in size
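Quantitative HTS, concentration-response format. 2,000 cells/well co-treated with 5-fluorouridine and compound, 16 hr in 5% CO2 at 37 °C; ONE-Glo luminescence read after 30 min.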
TDP1 cell noCPT – qHTS for Inhibitors of human tyrosyl-DNA phosphodiesterase 1 (TDP1): qHTS in cells in absence of CPT; AID 686978, 2013; Potency, µM (doses to about 46.2 µM), for the others: at the highest dose activity change, negative = growth inhibition, hits mostly inhibitors; DT40 Tdp1-/- hTDP1 cells, no CPT, ATP luminescence, 48 h; hit rate 15% among 420,000; further: potency means the concentration at half of the fitted maximal effect; nearly all actives have a fitted effect of over 55% in size
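A cellular qHTS used chicken DT40 cells lacking endogenous Tdp1 but carrying stably transfected human TDP1. Compounds were applied without camptothecin, and cell growth kinetics were judged by ATP-dependent luminescence after ≥48 hr.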
TDP1 cell CPT – growth inhibition of DT40 Tdp1-/-;hTDP1 cells with camptothecin (screen for TDP1 inhibitors). chicken DT40 Tdp1-/-;hTDP1 cells + 20 nM CPT, ATP luminescence, 48 h. AID 686979. hit rate 12% among 420,000. Potency, µM (top dose mostly 46.2 µM), inactives show at the top dose activity change, negative = growth inhibition, usual class: inhibitors; further: potency means the concentration at half of the fitted maximal effect; nearly all actives have a fitted effect of over 55% in size
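Chicken DT40 Tdp1-/- cells stably complemented with human TDP1 were seeded at 400 cells/well in medium containing 20 nM camptothecin, exposed to pin-transferred compounds, and grown at 37 °C for at least 48 hr. Viability was read as ATP luminescence.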
HT1080NT lethal – kills 2HG-producing HT-1080-NT fibrosarcoma cells | HT-1080-NT fibrosarcoma viability, CellTiter-Glo ATP luminescence, 48 h | Potency, µM (doses to about 46.1 µM), for inactives: at the highest dose activity, negative = less viability, hits mostly cytotoxic | hit rate 1.6% among 360,000 | AID 686970;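 further: NT is the 2HG producing partner of a matched IDH1 knockdown line; potency means the concentration at half of the fitted maximal effect; 0% = DMSO-treated cells and -100% = media-only wells without cells; nearly all actives have a fitted effect of over 55% in size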
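Compounds were tested in concentration-response format on HT-1080-NT cells for 48 hours at 37 degrees C. Cell viability came from CellTiter-Glo luminescence; curves were classified by r2, response magnitude and activity.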
HT1080 IDH1KD tx – HT-1080 IDH1 knockdown cell toxicity (counter line) | HT-1080 IDH1 knockdown viability, ATP luminescence, 48 h | Potency, µM (titrated, usually from 46.1 µM), for the others: top-dose activity, negative = toxicity, hits mostly cytotoxic | hit rate 2% among 360,000;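 further: potency means the concentration at half of the fitted maximal effect; 0% = DMSO wells and -100% = cell-free medium wells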
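CellTiter-Glo luminescence after 48 h compound exposure at 37 degrees C of IDH1-knockdown HT-1080 cells in 5% FBS RPMI. %Activity scaled between DMSO wells and cell-free media wells, with curves fitted and assigned curve classes.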
IL1B secr inh – blocks inflammasome-driven IL-1 beta release; THP-1 LPS/ATP IL-1B secretion, AlphaLISA, 16 h; active compounds read low; hit rate 4.7% among 360,000; activity change, % at 57.5 µM; in the data active means activity change below about -50%; inconclusive means mostly about -30% to -49%
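THP-1 cells pretreated 1 hr with compounds (up to 57.5 uM final), then stimulated with LPS (250 ng/mL final) plus ATP (1.25 mM final); secreted IL-1B measured by AlphaLISA after 16 hr, decreased signal indicating inhibition.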
The depositor's hits bear a star; ? = inconclusive; nt = not tested or not shown; [ ] = remark or other dose. Unless noted, the call rests on the fitted dose curve; in most records, active means well fitted curve in the direction sought with a large enough effect; inconclusive means small, poorly fitted or top-dose-only effect, or another doubt; inactive means no such curve, though single readings can be large; an effect the other way counts as inactive or inconclusive. Unless noted, on the % scale 0 is the no-effect control and ±100 the full control effect.

SMILES	ELG1 repair inh	TDP1 cell noCPT	TDP1 cell CPT	HT1080NT lethal	HT1080 IDH1KD tx	IL1B secr inh
CCc1ccc(CN2CCN(C(=O)c3cccc(OC)c3OC)CC2)cc1	?	?	?	-12%	14µM*	?
COc1cccc(CNC(=O)c2c(OC)cc(=O)n3c2CCN(C(=O)C2CC24CCCC4)CC3)c1 (stereo not given)	nt	-4%	-7%	nt	nt	nt
O=C(CCOc1ccccc1)Nc1ccc(Cl)c(S(=O)(=O)N2CCOCC2)c1	-19%	?	?	5%	-9%	-72*
O=C(Nc1cccc(-c2nc3cccnc3s2)c1)c1ccco1	?	?	-23%	-4%	7%	6
CC1CCCN(C(=O)CN(C)S(=O)(=O)c2ccc3c(c2)c(=O)n(C)c(=O)n3C)C1 (stereo not given)	16%	16%	-15%	2%	-3%	16
O=C(CCc1nc2ccccc2c(=O)[nH]1)Nc1cc(Cl)ccc1N1CCCC1	14%	-15%	-23%	-2%	1%	-3
COc1ccc(C2SCC(=O)N2c2ccc(OC)cc2)cc1 (stereo not given)	0%	7%	-14%	-2%	-8%	2
c1ccc(-c2cn(-c3ccccc3)c3ncnc(N4CCCCC4)c23)cc1	?	18µM*	9.2µM*	?	?	-57*
COc1ccc(C(O)(C(C)C)C(CN2CCOCC2)c2ccc(Cl)cc2)cc1 (stereo not given)	-28%	18µM*	?	-20%	7%	-17
COc1ccc(-c2csc(NC(=O)CCCc3nc4ccccc4c(=O)[nH]3)n2)cc1OC	?	?	?	1%	-1%	-24
CCOc1ccc(N=Cc2ccc3ccccc3c2)cc1	6%	-19%	-15%	1%	10%	-9
COc1ccc(-c2cc(-c3ccccc3)c(C#N)c(S(C)=O)n2)cc1 (stereo not given)	-16%	3.3µM*	3.3µM*	?	?	-96*
Cc1cc(C)nc(N2CCC(C(=O)Nc3ccc(Oc4ccccc4)cc3)CC2)n1	-7%	8.2µM*	5.8µM*	6%	5%	23
O=C(c1ccncc1)N1CCC[C@@]2(CCN(c3ccncc3)C2)C1	nt	11%	-5%	nt	nt	nt
O=C(c1cc(-c2ccco2)nn1-c1cccc(Cl)c1)N1CCCCC1	-12%	16µM*	16µM*	?	1%[9.24 µM]	0
CCSc1nnc(-c2ccc(C)cc2)c2ccccc12	-1%	16µM*	?	-17%	-20%	-22
COc1ccc(C(=O)CCS(=O)(=O)c2ccc(C)cc2)cc1OC	-5%	3.3µM*	3.7µM*	-6%	?	-82*
O=C1C2C3C=CC(CNS(=O)(=O)c4ccccc4)(O3)C2C(=O)N1c1ccc(Cl)cc1 (stereo not given)	1%	?	26µM*	2%	-10%	6
Cc1cccc(OCCOC(=O)c2ccc(F)c(S(=O)(=O)N3CCOCC3)c2)c1	-10%	-15%	?	-6%	-9%	-9
CS(=O)(=O)N(Cc1ccccc1)c1ccc(C(=O)N2CCN(c3cccc(Cl)c3)CC2)cc1	?	14µM*	11µM*	?	?	?
COc1ccc(Cc2c(C(C)(C)C)nc3ccc(Cl)cn23)c(C)c1	nt	?	?	?	?	19
CCn1c(SC(C)C)nnc1-c1cc(-c2ccccc2)sc1N	?	16µM*	?	0%	-12%	-6
C[C@@H]1CN([C@@H](C)CO)C(=O)c2cc(Br)cnc2O[C@H]1CN(C)C(=O)c1ccccc1F	nt	6%	4%	10%	7%	-17
CN1CCCN(C(c2ccccc2)c2ccc(Cl)cc2)CC1 (stereo not given)	-7%	6µM*	?	18µM*	18µM*	-29
CCOc1ccc(NS(=O)(=O)c2ccc3[nH]cc(C(=O)N(C)C4CCCCC4)c(=O)c3c2)cc1	nt	-8%	4%	nt	nt	nt
SMILES	ELG1 repair inh	TDP1 cell noCPT	TDP1 cell CPT	HT1080NT lethal	HT1080 IDH1KD tx	IL1B secr inh
Cc1cc(NC(=O)CSc2nnc(C)n2-c2ccccc2)no1	3%	11%	-5%	7%	7%	36
Cc1ccc(-c2nnc(-c3ccccc3)c(N3CCOCC3)n2)cc1	?	16µM*	?	3%	1%	15
Cc1cc([N+](=O)[O-])ccc1NC(=O)CSc1nnc(C)n1C	?	-2%	0%	-1%	5%	-16
CC(C)C[C@H]1CNC(=S)N1C[C@H]1CCCN1C[C@H](Cc1ccccc1)N1C[C@H](Cc2ccc(O)cc2)N(CC2CCCCCC2)C1=S	nt	13µM*	15µM*	21µM*	15µM*	-12
Cc1nnc(NC(=O)CSc2nc(C(C)C)nc3ccccc23)s1	?	7.1µM*	6.5µM*	-2%	19%	8
O=C(CN1C(=O)C2CC=CCC2C1=O)Nc1nc2ccccc2s1 (stereo not given)	?	12%	-3%	6%	1%	4
COc1cccc(CN2CC(C(=O)N3CCN(C(C)C)CC3)CCC2=O)c1 (stereo not given)	8%	18%	7%	2%	2%	-1
Cc1cccc(C(=O)NC2CC3CCCC(C2)N3C(=O)Nc2ccccc2)c1 (stereo not given)	-26%	?	-30%	-9%	2%	6
CCn1cnc2cc(NCc3ccc(N(C)C)cc3)ccc21	?	18µM*	15µM*	1%	4%	?
COCCOC(=O)c1c(-c2ccccc2)c(-c2ccccc2)nn(C)c1=O	nt	21µM*	?	nt	nt	nt
CCOc1nc(C#N)nc(N2CCCCC2)n1	?	15µM*	21µM*	-9%	-11%	-92*
O=c1c(C=NCCCO)c(-c2ccccc2)[nH]n1-c1nc2ccccc2s1	18%	?	13µM*	-3%	7%	-6
COc1cccc(Oc2cn[nH]c2-c2ccc(OC)cc2O)c1	?	?	?	?	?	-18
Cc1cccc(NS(=O)(=O)c2ccc(C(=O)NCC3(N4CCCCC4)CCCCC3)cc2)c1C	16%	15µM*	21µM*	-18%	?	-53*
Cc1c(C(=O)N2CCN(c3ccc(F)cc3)CC2)sc2nc(-c3ccccc3)cn12	0%	-28%	-25%	6%	6%	0
O=C(NCC1CCCN1S(=O)(=O)c1cccs1)C(=O)Nc1ccc(F)cc1 (stereo not given)	?	?	-50%	13%	12%	-17
